Shown is part of a subset that was picked to be rich in hits.
Sm TGR inh: blocks Schistosoma mansoni thioredoxin glutathione reductase; Potency, µM (highest dose often 114 µM), inactives show at the highest dose activity change, negative = inhibition, hits mostly inhibitors; purified TGR, DTNB reduction, TNB absorbance 405 nm; AID 485364; 360,000 compounds, 3% hits; further: potency means the concentration at half of the fitted maximal effect; on the % scale 0 is the no-effect control and ±100 the full control effect; nearly all actives have a fitted effect of over 60% in size
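TGR 20 nM + NADPH 100 uM (dispensed conc.), cpd preinc 15 min RT; start with NADPH (500 uM addition) then DTNB (15 mM addition). Kinetic TNB absorbance, 405 nm filter. Four-parameter Hill fit across titration.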
CHX counter: affects cycloheximide protein synthesis inhibition readout, counter-screen; max response, %; 300,000 compounds, 12% hits; cell reporter, cycloheximide protein synthesis inhibition counterscreen; in the data active means max response mostly above about 13%, no sharp cut-off; inactive means mostly below about 14%; further: read at 38.3 µM for the half of the compounds with a filed dose; 0% is about no effect
LmPK inh: blocks Leishmania mexicana pyruvate kinase activity; AID 1721; Potency, µM (titrated, usually from 57.5 µM), for the others: at the top dose activity change, negative = inhibition, hits mostly inhibitors; purified LmPK, Kinase-Glo ATP luminescence, 1 h; Q27686; 290,000 compounds, 0.37% hits; further: potency means the concentration at half of the fitted maximal effect; on the % scale 0 is the no-effect control and ±100 the full control effect
Target sequence (Q27686 whole entry, looked up): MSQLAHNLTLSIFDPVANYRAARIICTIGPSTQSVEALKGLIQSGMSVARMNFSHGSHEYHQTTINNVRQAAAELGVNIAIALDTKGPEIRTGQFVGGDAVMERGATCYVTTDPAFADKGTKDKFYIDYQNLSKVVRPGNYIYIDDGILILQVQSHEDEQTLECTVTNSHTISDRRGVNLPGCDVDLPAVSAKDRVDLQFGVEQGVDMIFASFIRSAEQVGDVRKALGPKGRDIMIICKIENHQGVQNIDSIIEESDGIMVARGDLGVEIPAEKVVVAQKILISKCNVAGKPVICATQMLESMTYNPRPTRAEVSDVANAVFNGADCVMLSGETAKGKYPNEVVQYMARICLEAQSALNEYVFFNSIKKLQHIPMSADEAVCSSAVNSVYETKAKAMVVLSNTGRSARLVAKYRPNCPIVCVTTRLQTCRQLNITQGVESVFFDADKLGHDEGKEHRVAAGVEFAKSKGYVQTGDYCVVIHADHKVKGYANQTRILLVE
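Pyruvate kinase activity monitored as ATP production (luciferase luminescence). Conditions: 0.1 nM enzyme, 0.5 mM PEP, 0.1 mM ADP, 1 h, RT; normalized against uninhibited and no-enzyme wells.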
FBPA Giardia inh: blocks Giardia fructose-bisphosphate aldolase activity | 290,000 compounds, 0.71% hits | Potency, µM (highest dose often 59.6 µM), without a hit: top-dose activity, negative = inhibition, usual class: inhibitors | A8B2U2 | purified Giardia FBPA; further: potency means the concentration at half of the fitted maximal effect; on the % scale 0 is the no-effect control and ±100 the full control effect; nearly all actives have a fitted effect of over 55% in size
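Giardia FBPA (40 nM reagent) was preincubated 10 min at RT with compound (up to 57.5 uM final), then substrate plus GAPDH/TPI/NAD/arsenate coupling system with diaphorase/resazurin was added; resorufin fluorescence (525/598 nm) was read after 20 min.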
TbPYK inhibitor: T. brucei pyruvate kinase inhibition. 410,000 compounds, 0.12% hits. Potency, µM (top dose mostly 76.8 µM), for inactives: top-dose activity, negative = inhibition, actives largely listed as inhibitors. AID 624173. TbPYK enzyme, Kinase-Glo Plus ATP luminescence, 45 min. Q57TT1; further: potency means the concentration at half of the fitted maximal effect; on the % scale 0 is the no-effect control and ±100 the full control effect; nearly all actives have a fitted effect of over 50% in size
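Glycolytic pyruvate kinase of T. brucei was incubated with substrate, test compound and 130 uM ADP for 45 minutes at room temperature. Luminescent Kinase-Glo Plus signal was measured after 10 minutes.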
Shiga inhibitor: inhibitors of Shiga toxin in Vero cells | Vero cells, Shiga toxin protein synthesis inhibition reporter | inhibition, % at 38.7 µM | 290,000 compounds, 9.2% hits; in the data active means inhibition mostly above about 28%, no sharp cut-off; inactive means mostly below about 43%; further: 0% is about no effect
Starred values were filed as active, the others as inactive; ? = inconclusive; · = not tested or not shown. Unless noted, the call rests on the fitted dose curve; in most records, active means well fitted curve in the direction sought with a large enough effect; inconclusive means small, poorly fitted or top-dose-only effect, or another doubt; inactive means no such curve, though single readings can be large; an effect the other way counts as inactive or inconclusive.

SMILES	Sm TGR inh	CHX counter	LmPK inh	FBPA Giardia inh	TbPYK inhibitor	Shiga inhibitor
CCn1ncc(-c2cc(C(=O)O)no2)c1C	9%	-4	1%	3%	-2%	-25
O=C(CN1C(=O)C2(SCC(=O)N2c2ccccc2)c2ccccc21)Nc1ccccc1C(F)(F)F (stereo not drawn)	0%	·	·	·	-3%	·
Cc1c(NC(=S)NC(=O)Cc2ccccc2)cccc1C(=O)O	0%	11	5%	11%	1%	10
CCOC(=O)CNC(=O)CSc1ncnc2c1cnn2-c1ccc(OC)cc1	1%	29*	0%	1%	9%	16
Cc1ccc(C)c(NC(=O)CN2C(=O)C3(SCC(=O)N3c3ccc(C)c(C)c3)c3ccccc32)c1 (stereo not drawn)	23%	·	·	·	6%	·
Cc1cc(OCC(=O)Nc2c(C(=O)c3ccccc3)oc3ccccc23)cc(C)c1Cl	10%	·	·	·	4%	·
COc1ccc(NC(=O)Nc2cccc(C)n2)cc1	2%	49*	-2%	-4%	11%	117*
Cc1cc2nc(-c3cccnc3SCC(=O)NC3CC3)[nH]c2cc1C	-2%	23*	14µM*	?	·	52*
Cc1csc2c(N3CCC(C(=O)O)CC3)ncnc12	-5%	6	-7%	6%	0%	-1
O=C(NCc1ccc(F)cc1)C(=O)NCC(c1ccco1)S(=O)(=O)c1cccs1 (stereo not drawn)	7.9µM*	·	·	·	-1%	·
Cc1ccc(N2C(N)=C(C#N)C(c3cccnc3)C3=C2CC(C)(C)CC3=O)cc1 (stereo not drawn)	40µM*	7	-1%	-27%	-1%	8
O=C1c2ccccc2C(c2nnnn2Cc2ccccc2)N1CCc1c[nH]c2ccccc12 (stereo not drawn)	·	·	·	·	-7%	·
COc1cccc(C(=O)NNC(=O)Cc2csc(N)n2)c1	-3%	4	1%	1%	-3%	-19
COc1ccc2cc3c(N)c(C(=O)N4CCCC4)sc3nc2c1	1%	69*	1%	-22%	-7%	101*
CN(c1nc(-c2ccc(Br)cc2)cs1)C1CCS(=O)(=O)C1 (stereo not drawn)	6%	19*	7%	-9%	-23%	43
Cc1ccc(NC(CC(=O)c2ccccc2)c2ccc(F)cc2)cc1 (stereo not drawn)	0%	50*	-4%	1%	1%	69*
CC(C)c1ccccc1NC(=O)CN(c1ccccc1)S(=O)(=O)N(C)C	-2%	·	·	·	-4%	·
Cc1ccc(F)cc1CNC(=O)C1CCC(=O)N(CCCN2CCCC2=O)C1 (stereo not drawn)	6%	22*	6%	·	-4%	18
COC(=O)c1cc(NC(=O)c2ccc(C)cc2)c(=O)oc1C	-3%	25*	-11%	6%	-10%	43
O=C(N/N=C/C=C/c1ccccc1[N+](=O)[O-])c1cccs1	-16%	30*	2%	-7%	-2%	23
O=C(O)c1cccc(NC(=O)c2ccc3c(c2)C(=O)N(C2CCCCC2)C3=O)c1	-21%	44*	1%	4%	-2%	108*
O=C(/C=C/c1ccc(Cl)cc1)NCc1cccs1	-12%	53*	-2%	-2%	-7%	92*
Cc1c2cnn(CC(=O)N3CCC4(CC3)OCCO4)c(=O)c2c(C)n1Cc1ccccc1Cl	-8%	14*	-1%	-1%	3%	14
Nn1c(SCc2ccccc2F)nnc1-c1cccnc1	6%	40*	-6%	-4%	1%	75*
C=CCn1c(COC)nnc1SCC(=O)c1ccc(F)cc1	0%	16*	-8%	-5%	?	44*
SMILES	Sm TGR inh	CHX counter	LmPK inh	FBPA Giardia inh	TbPYK inhibitor	Shiga inhibitor
CCCc1cc(=O)oc2cc(C)c3c(-c4ccccc4)coc3c12	16%	·	·	·	3%	·
CCC1CN(C(=O)N2CCC(C(=O)NCc3cccc(C)c3)CC2)c2ccccc2O1 (stereo not drawn)	5%	·	·	·	1%	·
CCc1ccc2oc(-c3cc(N)ccc3O)nc2c1	-14%	18*	?	-2%	-21%	15
CC1CCc2c(sc3nc(SCC(=O)NCc4ccco4)nc(N)c23)C1 (stereo not drawn)	?	17*	0%	-3%	-7%	42
C=CCn1c(Cc2c[nH]c3ccccc23)n[nH]c1=S	12%	12*	-20%	-9%	13µM*	13
Cc1nc2ccccc2n1Cc1ccccc1	1%	-1	-3%	-9%	6%	·
CN(C)c1ccnc(N(Cc2ccccc2)Cc2ccccc2)c1C#N	0%	29*	13%	-15%	-9%	50*
COc1cccc(-c2ccc3c(N)c(C(=O)Nc4ccccc4C)sc3n2)c1	37%	·	·	·	-2%	·
O=c1[nH]c(/C=C/c2ccc(Cl)cc2Cl)c([N+](=O)[O-])c(=O)[nH]1	72%	-2	-1%	12%	8%	-22
O=C(CNC(=O)c1ccccc1F)N/N=C\C=C\c1ccccc1	22µM*	-2	-7%	·	-1%	15
Cc1nc(-c2ccc(Cl)cc2)sc1CCNC(=O)C(=O)Nc1ccc2c(c1)OCO2	0%	·	·	·	-4%	·
CC(=Nc1ccccc1)C1=C(O)COC1=O	0%	-3	9%	-1%	4%	-18
O=C(COC(=O)CNC(=O)c1cccc([N+](=O)[O-])c1)Nc1nc2ccccc2s1	-2%	15*	-1%	9%	-1%	33
O=C(Nc1ccc2nc(SCC(=O)N3CCCc4ccccc43)sc2c1)c1cccc(F)c1	1%	·	·	·	1%	·
COc1ccc2c(c1)C(=O)[C@@H](O)[C@H](c1ccc(OC)c(Br)c1)O2	?	18*	4%	1%	-2%	43*
Cc1cc(C(=O)Nc2ccc(Nc3ccccc3)cc2)ccc1[N+](=O)[O-]	-1%	20*	5%	-16%	?	·
Cc1cc(N2CCC(C)CC2)nc(SCC(=O)c2ccccc2)n1	-4%	13*	3%	0%	0%	29*
COc1ccc2[nH]cc(CCNc3cc(-c4cccc(C#N)c4)ncn3)c2c1	·	·	·	-21%	·	·
CCCCOc1ccc(C2c3c(-c4ccccc4O)n[nH]c3C(=O)N2Cc2ccncc2)cc1OC (stereo not drawn)	-7%	·	·	·	-9%	·
CC(C)CN(/C=N/c1sc2c(c1C#N)CCCCC2)CC(C)C	-9%	-2	2%	-1%	-4%	-4
CC1=CCC2C(=O)N(c3ccc4ccccc4n3)C(=O)C2C1 (stereo not drawn)	-1%	9.4*	-2%	-1%	2%	-33
COCCNc1cc(N2CCN(C3CCCCC3)CC2)c2noc3c2c1C(=O)c1ccccc1-3	-1%	·	·	·	1%	·
